Only a sample is shown.
aSyn UTR act: Activators via SNCA 5'UTR binding, MLPCN. alpha-synuclein 5'UTR reporter, activators screen. activity score, % (tested at 7.5 µM), hits read low. 300,000 tested, 7.1% active; in the data active = activity score below about -60%
Active calls of the source: *.

O=C(COC(=O)/C=C/c1ccccc1[N+](=O)[O-])Nc1ccc(OCc2ccccc2)cc1 was read as aSyn UTR act -121.9*.
`COc1ccc([N+](=O)[O-])cc1Nc1c2ccccc2nc2ccccc12` gave aSyn UTR act 76.5.
CCOc1cc2c3c(c1)C(C)=CC(C)(C)N3C(=O)C2=O was read as aSyn UTR act -73.6*.
Screening C/C(=N\O)c1ccc2c3c([nH]c2c1)CCCC3 returned aSyn UTR act -79.8*.
Screening Cc1ccn2c(NCc3ccccc3)c(-c3cccs3)nc2c1 returned aSyn UTR act -100.0*.
For Cc1c(C(=O)N2CCCCC2)oc2ccc(Br)cc12 the results were aSyn UTR act -137.7*.
COc1cccc2cc(-c3cn4cccc(C)c4n3)c(=O)oc12 was read as aSyn UTR act -154.4*.
Screening C/C(=N\NC(=O)c1cc(-c2cccs2)nc2ccccc12)c1ccccn1 returned aSyn UTR act 79.3.
Screening C=CCn1c(SCC(=O)c2[nH]c(C)c(C(=O)OC)c2C)nc2scc(-c3ccc(OC)c(OC)c3)c2c1=O returned aSyn UTR act 61.3.
Screening COc1ccc(NC(=O)c2cc3ccccc3o2)cc1 returned aSyn UTR act -152.1*.
N#CC1(NC(=O)Cn2ncc(Cl)c(Cl)c2=O)CCCCC1 was read as aSyn UTR act -205.6*.
`Oc1ccccc1Nc1ncnc2c1oc1ccccc12` gave aSyn UTR act -88.0*.
`c1cc(CSc2nnc(-c3ccc4c(c3)OCO4)o2)ccn1` gave aSyn UTR act -85.9*.
For COc1cc(SC)ccc1C(=O)Nc1ccccc1C#N the results were aSyn UTR act -192.2*.
For CCc1cc2c(=O)c(-c3nc4ccccc4[nH]3)coc2cc1OC(=O)N1CCOCC1 the results were aSyn UTR act -75.3*.
Cc1cc(OCc2cc(C(=O)N(C)C(C)c3ccccn3)no2)cc(C)c1Cl (stereo not drawn) was read as aSyn UTR act -93.0*.
Screening CC(C)(C)c1cc(NC(=O)c2cccnc2)no1 returned aSyn UTR act -102.0*.
For Cc1cccc(NC2=NC(C)(C)N=C(N)N2)c1 the results were aSyn UTR act 98.4.
CCc1nnc(NC(=O)C23CC4CC(CC(C4)C2)C3)s1 was read as aSyn UTR act -252.9*.
Screening Cc1nn(Cc2c(Cl)cccc2Cl)c(C)c1NC(=O)c1cn(-c2ccccc2)nc1-c1ccccc1 returned aSyn UTR act 122.3.
`COC(=O)/C=C1\C(=O)N(c2nc3ccccc3s2)C(=S)N1c1ccc(F)cc1` gave aSyn UTR act -174.7*.
For NC(=S)N/N=C/c1coc2c(ccc3ccccc32)c1=O the results were aSyn UTR act -74.2*.
Screening O=C(NCCc1ccccc1)c1ccc(Cl)c(S(=O)(=O)N2CCCC2)c1 returned aSyn UTR act -67.1*.
`COc1cc2[nH]c(C(=O)N3CCc4ccccc43)cc2c(OC)c1OC` gave aSyn UTR act -93.3*.
`O=C(COc1ccc2ccccc2c1)N1CCCC1` gave aSyn UTR act -68.1*.
`CCCC(=O)Nc1ccc(-c2cn3cccnc3n2)cc1` gave aSyn UTR act -85.2*.
For CSc1ccc(C(=O)N2CCc3ccc(NC(=O)c4ccccn4)cc3C2)cc1 the results were aSyn UTR act -72.6*.
Screening COc1cc(/C=C/c2nc3ccccc3s2)cc(OC)c1O returned aSyn UTR act -69.1*.
Screening CNc1sc(C(=O)c2ccccc2F)c(N)c1-c1nc2ccccc2s1 returned aSyn UTR act -83.8*.
Cc1ccc2nc(Cc3ccc(N)cc3)oc2c1 was read as aSyn UTR act -108.4*.
O=C1C(=O)c2c(C(=O)c3ccccc3)coc2-c2ccccc21 was read as aSyn UTR act -105.5*.
CCNC(=S)N/N=C/c1sc(N2CCCCC2)nc1-c1cccs1 was read as aSyn UTR act -102.2*.
Screening Cc1ccc(O)c(CNc2cnc3ccccc3c2)c1 returned aSyn UTR act -99.7*.
For O=[N+]([O-])/C=C/c1cn(Cc2ccc(F)cc2)c2ccccc12 the results were aSyn UTR act 63.2.
Screening CCc1ccc(OCCCCCn2ccnc2)cc1 returned aSyn UTR act -66.4*.
`O=C(N/N=C\c1c(O)ccc2ccccc12)c1ccc(Cn2cccn2)o1` gave aSyn UTR act 91.7.
For Cc1ccc(-c2csc(NC(=O)c3ccc(-c4ccccc4)cc3)n2)o1 the results were aSyn UTR act -122.1*.
CC(=O)N1CCN(c2ccc(NC(=O)c3ccc(Cl)c([N+](=O)[O-])c3)cc2)CC1 was read as aSyn UTR act -70.4*.
`Cc1cc(C(=O)NC2CCCCC2)c(C)n1-c1ccc(F)cc1` gave aSyn UTR act -174.2*.
For CN(C)/C=C1\SC(=S)N(c2ccc(Br)cc2)C1=O the results were aSyn UTR act -99.8*.
Screening Cc1cc2c([nH]c3ccccc32)c2c1OC(C)(C)C=C2 returned aSyn UTR act -204.0*.
CC(=O)c1ccc(NC(=O)c2ccc([N+](=O)[O-])o2)cc1 was read as aSyn UTR act -355.4*.
Screening COC(=O)c1sc(NC(=O)CSc2nnnn2C)nc1C returned aSyn UTR act -73.5*.
Screening CCc1ccc(OCC(=O)O/N=C(\N)c2ccncc2)cc1 returned aSyn UTR act -98.9*.
COc1ccccc1C(=O)Nc1nc(-c2cccs2)c(NC(C)=O)s1 was read as aSyn UTR act -128.0*.
CCCc1cc2c(=O)c(-c3ccc4c(c3)OCCO4)coc2cc1OS(C)(=O)=O was read as aSyn UTR act -221.6*.
`O=C(Nc1nc2cc3c(cc2s1)OCCO3)C1=COCCO1` gave aSyn UTR act 99.0.
`COc1cccc(C=Nc2ccccc2C(=O)Nc2ccccc2)c1O` gave aSyn UTR act -70.9*.
`O=c1cc(-c2ccccc2)oc2cc(O)cc(O)c12` gave aSyn UTR act -170.7*.
For CC1CCN(S(=O)(=O)c2ccc(C(=O)Nc3nnc(-c4ccco4)o3)cc2)CC1 the results were aSyn UTR act 61.2.
Screening COc1ccc(CN2CCN(c3nc4ccccc4s3)CC2)cc1 returned aSyn UTR act -69.4*.
Cc1ccc(C(=O)n2nc(-c3ccccc3)nc2NCc2ccco2)cc1 was read as aSyn UTR act -67.7*.
For CCOC(=O)C1=C(CSc2nc(-c3ccccc3)ccc2C#N)OC(N)=C(C#N)C1c1cccnc1 (stereo not drawn) the results were aSyn UTR act -83.8*.
COc1ccc2nc(NCc3ccccc3)[nH]c2c1 was read as aSyn UTR act -80.0*.
`CCn1cc(C(=O)NCCCN(C)C)c(=O)c2cc(F)c(N3CCN(C)CC3)cc21` gave aSyn UTR act -64.7*.
For COc1ccc(NC(=S)Nc2ncccc2C)c(OC)c1 the results were aSyn UTR act -92.5*.
`CCOc1ccc(C(=O)Nc2ccc3nc(N4CCN(CC)CC4)cc(C)c3c2)cc1` gave aSyn UTR act 66.5.
Cc1cc(C)c2[nH]c(C(=O)Nc3ccc4c(c3)OCO4)cc2c1 was read as aSyn UTR act -65.9*.
O=C(c1ccc(Cl)cc1)c1cnc2ccccn12 was read as aSyn UTR act -125.7*.
Screening O=C(Nc1cnc2sc3c(n2c1=O)CCCC3)c1ccc(F)cc1 returned aSyn UTR act -105.0*.
CCC(=O)NC(c1ccc(Cl)cc1Cl)c1ccc2cccnc2c1O (stereo not drawn) was read as aSyn UTR act 75.3.
Cc1ccc(-c2nnc(SCC(=O)Nc3ccccc3F)o2)cc1 was read as aSyn UTR act 92.1.
Cc1ccccc1C(=O)Nc1nnc(-c2ccco2)s1 was read as aSyn UTR act 65.1.
